Source: the supplement of paper PMC10849652
Of roughly 8,800 targets only a part is listed; those with a hit were picked by preference. About 0.5% of all pairs of compound and target were hits.

Tests used:
Test in all cases: log2 fold change, soluble protein after heating vs DMSO (PISA); higher = thermal stabilisation; K562 lysate, 10 uM; active = over 0.2 and 3.5 SD of the protein, either way, in both replicates (recomputed)
erlotinib = compound: C#Cc1cccc(Nc2ncnc3cc(OCCOC)c(OCCOC)cc23)c1 [erlotinib]
Summary of the method: (§1)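 A 30 min treatment with 10 μM compound was applied to crude K562 extract at 1 mg/mL protein in PBS pH 7.4 with 1 mM MgCl2. Heating for 3 min spanned 48°C-58°C, after which aliquots were pooled, adjusted to 0.5% NP-40 at 4°C and spun at 21,000xg for 90 min. TMTpro 16plex LC-MS/MS of the supernatant, with channel sums equalised, gave values recorded as log-two fold change in thermal stability against solvent controls, from duplicates.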

[1] = compound: C/C(=N\NC(=O)C1=CC(=CC=C1)S(=O)(=O)N2CCOCC2)/C3=C(C=CC(=C3)Cl)O
Summary of the method: as §1

[2] = compound: C1=CC(=CC=C1C2=NC3=C(N2)C=C(C=C3)C(=O)N)OC4=CC=C(C=C4)Cl
Summary of the method: as §1

[3] = compound: C1=CC2=C(C=CC(=C2)/C=C\3/C(=O)NC(=NCC4=CC=CS4)S3)N=C1
Summary of the method: as §1

[4] = compound: C1=CC2=NC=CN=C2C=C1/C=C/3\C(=O)NC(=O)S3
Summary of the method: as §1

[5] = compound: C1=CC=C(C=C1)C2=NC(=C(N2)C3=CC=NC=C3)C4=CC(=C(C=C4)Cl)O
Summary of the method: as §1

[6] = compound: C1=CC=C2C(=C1)C3=NNC4=CC=CC(=C43)C2=O
Summary of the method: as §1

[7] = compound: C1CCN(C1)C(=O)NC2=CC=CC(=C2)NC3=NC=C(C(=N3)NCCC4=CN=CN4)Br
Summary of the method: as §1

[8] = compound: C1CN(CCC1(CC2=CC=C(C=C2)Cl)N)C3=NC=NC4=C3C=CN4
Summary of the method: as §1

IRAK-1-4 Inhibitor I = compound: C1COCCN1CCN2C3=CC=CC=C3N=C2NC(=O)C4=CC(=CC=C4)[N+](=O)[O-] [IRAK-1-4 Inhibitor I]
Summary of the method: as §1

ibrutinib = compound: C=CC(=O)N1CCC[C@@H](n2nc(-c3ccc(Oc4ccccc4)cc3)c3c(N)ncnc32)C1 [ibrutinib]
Summary of the method: as §1

[9] = compound: CC(=O)c1cnc2ccc(-c3cc(Cl)c(O)c(Cl)c3)nc2c1N[C@H]1CC[C@H](CN(C)C)CC1
Summary of the method: as §1

ralimetinib = compound: CC(C)(C)Cn1c(N)nc2ccc(-c3[nH]c(C(C)(C)C)nc3-c3ccc(F)cc3)nc21 [ralimetinib]
Summary of the method: as §1

[10] = compound: CC(C)(O)CC(=O)NCCn1ccc2ncnc(Nc3ccc(Oc4cccc(C(F)(F)F)c4)c(Cl)c3)c21
Summary of the method: as §1

[11] = compound: CC(C)C1=C2N=C(C=C(N2N=C1)NCC3=CC=CC=C3)NCCCCCCN
Summary of the method: as §1

[12] = compound: CC1=C(C(CC(=O)N1)C2=CC=C(C=C2)C(F)(F)F)C(=O)NC3=C(C=C4C(=C3)C=NN4)F
Summary of the method: as §1

[13] = compound: CC1=C(C2=C(C=C1)C(=O)C3=CC=CC=C3N2CCCN)C
Summary of the method: as §1

[14] = compound: CC1=C(C=C(C=C1)NC(=O)C2=CC(=CC=C2)C(C)(C)C#N)NC3=CC4=C(C=C3)N=CN(C4=O)C
Summary of the method: as §1

[15] = compound: CC1=C(C=C(C=C1)NC(=O)C2=CC(=CC=C2)N(C)C)NC(=O)C3=CC=C(C=C3)O
Summary of the method: as §1

[16] = compound: CC1=CC=C(C=C1)SC2=C3C=C(SC3=CN=C2)C(=O)N
Summary of the method: as §1

Measured: log2 fold change

HSP90AA4P (UniProt Q58FG1)
Chain of UniProt Q58FG1 (Q58FG1 whole entry, looked up): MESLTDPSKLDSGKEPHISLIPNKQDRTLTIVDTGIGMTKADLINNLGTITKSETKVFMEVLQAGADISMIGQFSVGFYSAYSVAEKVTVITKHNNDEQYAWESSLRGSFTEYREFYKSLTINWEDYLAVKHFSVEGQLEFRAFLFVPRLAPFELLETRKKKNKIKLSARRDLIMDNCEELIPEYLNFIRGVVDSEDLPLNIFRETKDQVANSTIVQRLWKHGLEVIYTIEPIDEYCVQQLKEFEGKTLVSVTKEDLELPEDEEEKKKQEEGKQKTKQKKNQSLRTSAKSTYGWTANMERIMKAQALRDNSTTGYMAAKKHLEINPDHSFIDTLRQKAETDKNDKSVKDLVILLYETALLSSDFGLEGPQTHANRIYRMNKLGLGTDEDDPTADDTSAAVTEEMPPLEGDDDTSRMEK
inactive: erlotinib -0.064 | [1] 0.994 | [2] 0.097 | [3] 0.018 | [4] -0.129 | [5] 0.023 | [6] -0.003 | [7] -0.032 | [8] -0.09 | IRAK-1-4 Inhibitor I 0.081 | ibrutinib 0.026 | [9] -0.123 | ralimetinib -0.011 | [10] -0.055 | [11] 0.021 | [12] -0.071 | [13] -0.045 | [14] 0.073 | [15] 0.097 | [16] -0.051

HDHD5 (UniProt Q9BXW7)
inactive: erlotinib -0.015 | [1] -0.038 | [2] 0.012 | [3] 0.07 | [4] 0.022 | [5] -0.006 | [6] -0.027 | [7] -0.023 | [8] -0.05 | IRAK-1-4 Inhibitor I 0.051 | ibrutinib -0.027 | [9] 0.018 | ralimetinib 0 | [10] 0.073 | [11] -0.042 | [12] 0.011 | [13] -0.023 | [14] -0.007 | [15] 0.024 | [16] -0.001

HAUS7 isoform 2 (UniProt Q99871)
Chain of UniProt Q99871 (Q99871 whole entry, looked up): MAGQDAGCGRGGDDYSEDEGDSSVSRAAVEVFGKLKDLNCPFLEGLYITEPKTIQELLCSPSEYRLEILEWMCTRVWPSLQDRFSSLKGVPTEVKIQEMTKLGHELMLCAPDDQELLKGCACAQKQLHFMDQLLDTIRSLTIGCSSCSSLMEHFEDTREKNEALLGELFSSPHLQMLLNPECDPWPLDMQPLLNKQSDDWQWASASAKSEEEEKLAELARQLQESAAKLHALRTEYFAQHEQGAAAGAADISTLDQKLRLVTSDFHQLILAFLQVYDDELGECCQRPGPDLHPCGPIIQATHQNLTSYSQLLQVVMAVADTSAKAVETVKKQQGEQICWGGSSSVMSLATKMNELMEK
inactive: erlotinib 0.104 | [1] 0.106 | [2] 0.028 | [3] -0.005 | [4] 0 | [5] 0.048 | [6] -0.006 | [7] -0.011 | [8] 0.164 | IRAK-1-4 Inhibitor I -0.028 | ibrutinib 0.082 | [9] 0.105 | ralimetinib -0.002 | [10] -0.031 | [11] 0.05 | [12] -0.003 | [13] 0.028 | [14] -0.031 | [15] 0.021 | [16] -0.054

GUSB (UniProt P08236)
Chain of UniProt P08236 (P08236 whole entry, looked up): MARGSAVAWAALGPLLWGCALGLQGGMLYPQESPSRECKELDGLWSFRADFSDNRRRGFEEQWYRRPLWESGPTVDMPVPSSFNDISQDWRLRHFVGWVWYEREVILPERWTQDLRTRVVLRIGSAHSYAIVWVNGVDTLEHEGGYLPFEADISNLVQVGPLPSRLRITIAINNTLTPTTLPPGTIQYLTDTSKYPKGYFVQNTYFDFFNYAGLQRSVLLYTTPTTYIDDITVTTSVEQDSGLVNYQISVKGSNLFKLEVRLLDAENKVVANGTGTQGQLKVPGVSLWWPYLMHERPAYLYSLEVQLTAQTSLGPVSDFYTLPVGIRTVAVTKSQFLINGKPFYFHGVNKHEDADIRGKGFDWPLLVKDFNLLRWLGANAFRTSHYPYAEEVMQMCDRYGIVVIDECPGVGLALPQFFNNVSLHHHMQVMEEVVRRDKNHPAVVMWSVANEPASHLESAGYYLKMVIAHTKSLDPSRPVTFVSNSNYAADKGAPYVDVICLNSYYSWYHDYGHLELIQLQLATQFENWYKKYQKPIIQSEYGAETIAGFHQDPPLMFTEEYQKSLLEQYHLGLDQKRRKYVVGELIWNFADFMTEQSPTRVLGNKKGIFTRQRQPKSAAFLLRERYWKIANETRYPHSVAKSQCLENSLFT
inactive: erlotinib -0.053 | [1] -0.043 | [2] 0.135 | [3] -0.072 | [4] -0.041 | [5] -0.058 | [6] -0.072 | [7] -0.003 | [8] 0.055 | IRAK-1-4 Inhibitor I 0.066 | ibrutinib 0.06 | [9] -0.099 | ralimetinib 0.056 | [10] -0.097 | [11] 0.099 | [12] -0.075 | [13] 0.069 | [14] 0.044 | [15] -0.029 | [16] -0.088

HAUS6 (UniProt Q7Z4H7)
inactive: erlotinib 0.031 | [1] 0.102 | [2] -0.038 | [3] -0.035 | [4] -0.008 | [5] 0.019 | [6] 0.024 | [7] -0.015 | [8] 0.039 | IRAK-1-4 Inhibitor I 0.017 | ibrutinib 0.025 | [9] -0.054 | ralimetinib 0.027 | [10] -0.003 | [11] -0.015 | [12] 0.029 | [13] 0.01 | [14] -0.008 | [15] 0.073 | [16] 0.078

KDM6A (UniProt O15550)
Chain of UniProt O15550 (O15550 whole entry, looked up): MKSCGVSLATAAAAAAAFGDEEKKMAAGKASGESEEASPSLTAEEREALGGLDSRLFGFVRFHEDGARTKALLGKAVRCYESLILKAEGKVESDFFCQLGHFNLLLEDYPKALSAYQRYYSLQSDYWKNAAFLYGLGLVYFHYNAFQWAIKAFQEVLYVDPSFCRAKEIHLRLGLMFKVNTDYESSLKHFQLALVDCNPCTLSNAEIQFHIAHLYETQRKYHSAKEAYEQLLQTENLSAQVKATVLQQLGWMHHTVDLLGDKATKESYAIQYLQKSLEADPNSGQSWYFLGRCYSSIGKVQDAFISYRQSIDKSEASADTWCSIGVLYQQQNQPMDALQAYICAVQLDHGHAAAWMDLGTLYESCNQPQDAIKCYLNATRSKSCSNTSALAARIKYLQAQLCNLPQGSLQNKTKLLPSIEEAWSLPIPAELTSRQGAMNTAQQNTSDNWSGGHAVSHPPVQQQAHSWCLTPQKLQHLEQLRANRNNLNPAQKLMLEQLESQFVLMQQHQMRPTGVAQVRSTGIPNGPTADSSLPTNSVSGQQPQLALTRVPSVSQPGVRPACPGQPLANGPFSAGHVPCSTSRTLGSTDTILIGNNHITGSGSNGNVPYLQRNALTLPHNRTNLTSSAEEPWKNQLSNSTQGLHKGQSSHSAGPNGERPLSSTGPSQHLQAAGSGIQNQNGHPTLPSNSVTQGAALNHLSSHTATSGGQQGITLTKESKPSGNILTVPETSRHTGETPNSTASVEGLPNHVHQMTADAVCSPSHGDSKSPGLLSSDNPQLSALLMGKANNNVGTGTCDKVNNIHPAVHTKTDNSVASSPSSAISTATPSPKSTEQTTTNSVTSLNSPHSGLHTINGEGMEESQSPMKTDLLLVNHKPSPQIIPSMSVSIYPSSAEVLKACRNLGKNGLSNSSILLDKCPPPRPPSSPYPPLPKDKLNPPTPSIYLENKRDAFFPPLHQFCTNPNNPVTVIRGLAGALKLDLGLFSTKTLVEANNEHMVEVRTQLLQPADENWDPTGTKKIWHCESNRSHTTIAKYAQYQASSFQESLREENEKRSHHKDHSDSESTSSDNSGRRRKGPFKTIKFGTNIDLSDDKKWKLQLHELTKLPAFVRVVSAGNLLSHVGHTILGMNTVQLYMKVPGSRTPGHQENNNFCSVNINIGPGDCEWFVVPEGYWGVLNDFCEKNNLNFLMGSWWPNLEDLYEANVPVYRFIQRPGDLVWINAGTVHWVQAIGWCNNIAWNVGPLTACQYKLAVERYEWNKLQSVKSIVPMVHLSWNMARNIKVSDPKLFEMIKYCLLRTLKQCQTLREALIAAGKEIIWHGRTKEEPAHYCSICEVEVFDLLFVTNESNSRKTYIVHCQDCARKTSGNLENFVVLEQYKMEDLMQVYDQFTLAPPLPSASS
inactive: erlotinib -0.022 | [1] -0.039 | [2] 0.061 | [3] 0 | [4] 0.006 | [5] 0.023 | [6] -0.064 | [7] 0.004 | [8] 0.045 | IRAK-1-4 Inhibitor I 0.017 | ibrutinib -0.007 | [9] 0.012 | ralimetinib 0.003 | [10] -0.028 | [11] 0.025 | [12] -0.007 | [13] -0.065 | [14] 0.009 | [15] -0.004 | [16] 0.022

KEAP1 (UniProt Q14145)
inactive: erlotinib 0.048 | [1] 0.006 | [2] 0.018 | [3] -0.005 | [4] 0.014 | [5] 0.015 | [6] -0.006 | [7] 0.038 | [8] 0.018 | IRAK-1-4 Inhibitor I -0.006 | ibrutinib 0.014 | [9] 0.001 | ralimetinib 0.017 | [10] -0.014 | [11] -0.015 | [12] -0.026 | [13] -0.049 | [14] 0.012 | [15] 0.019 | [16] -0.024

GSK3B isoform 2 (UniProt P49841)
Chain of UniProt P49841 (P49841 whole entry, looked up): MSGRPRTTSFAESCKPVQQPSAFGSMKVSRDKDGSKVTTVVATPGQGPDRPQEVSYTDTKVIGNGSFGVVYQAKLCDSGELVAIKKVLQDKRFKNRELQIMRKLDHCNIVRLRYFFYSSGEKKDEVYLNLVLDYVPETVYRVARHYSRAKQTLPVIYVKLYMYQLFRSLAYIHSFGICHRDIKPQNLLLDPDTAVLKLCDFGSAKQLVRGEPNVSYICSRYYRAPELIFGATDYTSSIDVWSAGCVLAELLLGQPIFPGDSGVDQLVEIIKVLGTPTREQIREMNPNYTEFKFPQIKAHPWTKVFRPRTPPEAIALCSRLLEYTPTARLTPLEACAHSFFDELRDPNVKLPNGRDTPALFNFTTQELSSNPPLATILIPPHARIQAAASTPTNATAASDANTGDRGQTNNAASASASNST
inactive: erlotinib 0.043 | [1] -0.323 | [2] 0.036 | [3] 0.145 | [4] 0.085 | [5] 0.459 | [6] 0.132 | [7] 0.202 | [8] -0.011 | IRAK-1-4 Inhibitor I -0.002 | ibrutinib -0.064 | [9] 0.344 | ralimetinib -0.012 | [10] -0.008 | [11] -0.016 | [12] -0.04 | [13] -0.006 | [14] -0.018 | [15] -0.029 | [16] 0.189

ILRUN (UniProt Q9H6K1)
inactive: erlotinib -0.004 | [1] 0.056 | [2] 0.004 | [3] -0.018 | [4] 0.016 | [5] 0.018 | [6] 0.011 | [7] 0.006 | [8] 0.033 | IRAK-1-4 Inhibitor I 0.02 | ibrutinib -0.002 | [9] -0.011 | ralimetinib 0.001 | [10] -0.019 | [11] 0.007 | [12] 0.035 | [13] -0.03 | [14] 0.009 | [15] 0.018 | [16] 0.02

INPPL1 (UniProt O15357)
inactive: erlotinib -0.01 | [1] -0.034 | [2] -0.018 | [3] -0.052 | [4] -0.006 | [5] -0.02 | [6] -0.051 | [7] -0.021 | [8] 0.003 | IRAK-1-4 Inhibitor I -0.034 | ibrutinib 0.012 | [9] 0.02 | ralimetinib 0.049 | [10] -0.013 | [11] 0.004 | [12] 0.011 | [13] -0.005 | [14] -0.001 | [15] 0.034 | [16] 0.014

GMIP (UniProt Q9P107)
Chain of UniProt Q9P107 (Q9P107 whole entry, looked up): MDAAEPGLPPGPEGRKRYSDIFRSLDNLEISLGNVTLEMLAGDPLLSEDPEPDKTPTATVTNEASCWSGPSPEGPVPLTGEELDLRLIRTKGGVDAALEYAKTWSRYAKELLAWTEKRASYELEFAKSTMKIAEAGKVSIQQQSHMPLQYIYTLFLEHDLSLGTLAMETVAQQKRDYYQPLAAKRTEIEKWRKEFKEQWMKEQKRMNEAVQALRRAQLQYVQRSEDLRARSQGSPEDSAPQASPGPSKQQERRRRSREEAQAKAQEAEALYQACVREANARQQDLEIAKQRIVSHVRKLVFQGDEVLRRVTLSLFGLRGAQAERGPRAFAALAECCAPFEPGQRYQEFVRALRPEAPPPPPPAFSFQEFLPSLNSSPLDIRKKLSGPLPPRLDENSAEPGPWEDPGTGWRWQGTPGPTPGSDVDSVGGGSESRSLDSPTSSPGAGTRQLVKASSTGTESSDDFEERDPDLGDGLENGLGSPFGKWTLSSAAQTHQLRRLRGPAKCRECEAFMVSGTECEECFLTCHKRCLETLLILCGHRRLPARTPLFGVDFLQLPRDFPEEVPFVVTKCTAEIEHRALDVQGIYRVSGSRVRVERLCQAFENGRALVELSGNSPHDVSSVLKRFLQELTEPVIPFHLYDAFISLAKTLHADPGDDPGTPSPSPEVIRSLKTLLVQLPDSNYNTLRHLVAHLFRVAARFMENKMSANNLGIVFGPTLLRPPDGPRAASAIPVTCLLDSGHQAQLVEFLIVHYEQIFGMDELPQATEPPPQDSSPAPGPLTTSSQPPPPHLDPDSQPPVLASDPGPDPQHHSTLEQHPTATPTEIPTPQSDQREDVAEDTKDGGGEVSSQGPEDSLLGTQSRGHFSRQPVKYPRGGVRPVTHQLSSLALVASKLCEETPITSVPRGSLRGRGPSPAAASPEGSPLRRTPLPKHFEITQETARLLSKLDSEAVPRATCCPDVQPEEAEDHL
inactive: erlotinib 0.014 | [1] 0.019 | [2] -0.02 | [3] -0.029 | [4] 0.009 | [5] 0.068 | [6] 0.03 | [7] -0.063 | [8] 0.019 | IRAK-1-4 Inhibitor I 0.025 | ibrutinib 0.182 | [9] 0.027 | ralimetinib 0.023 | [10] -0.11 | [11] -0.017 | [12] 0.029 | [13] 0.03 | [14] 0.019 | [15] -0.068 | [16] 0.045

GNB1 (UniProt P62873)
Chain of UniProt P62873 (P62873 whole entry, looked up): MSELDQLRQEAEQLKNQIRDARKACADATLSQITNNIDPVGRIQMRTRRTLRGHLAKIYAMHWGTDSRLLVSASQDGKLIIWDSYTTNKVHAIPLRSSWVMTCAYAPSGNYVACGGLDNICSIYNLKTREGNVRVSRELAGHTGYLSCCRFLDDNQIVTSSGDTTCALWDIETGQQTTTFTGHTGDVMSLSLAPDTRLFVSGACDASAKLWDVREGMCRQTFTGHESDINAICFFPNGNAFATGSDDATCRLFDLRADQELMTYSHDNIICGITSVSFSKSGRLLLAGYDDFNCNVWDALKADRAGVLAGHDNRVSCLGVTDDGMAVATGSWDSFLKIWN
inactive: erlotinib 0.053 | [1] 0.018 | [2] 0.082 | [3] -0.019 | [4] -0.015 | [5] -0.022 | [6] 0.023 | [7] -0.017 | [8] -0.031 | IRAK-1-4 Inhibitor I 0.012 | ibrutinib 0.018 | [9] -0.018 | ralimetinib -0.036 | [10] 0.057 | [11] 0.003 | [12] -0.052 | [13] 0.076 | [14] 0.145 | [15] -0.076 | [16] -0.011

GOLPH3 (UniProt Q9H4A6)
inactive: erlotinib 0.022 | [1] -0.041 | [2] -0.075 | [3] 0.017 | [4] 0.012 | [5] 0.004 | [6] 0.019 | [7] -0.008 | [8] -0.02 | IRAK-1-4 Inhibitor I 0.035 | ibrutinib 0.024 | [9] 0 | ralimetinib 0.034 | [10] -0.019 | [11] 0.043 | [12] -0.023 | [13] 0.001 | [14] -0.02 | [15] -0.023 | [16] 0.004

HACE1 (UniProt Q8IYU2)
inactive: erlotinib 0.033 | [1] 0.083 | [2] 0.106 | [3] -0.019 | [4] 0.017 | [5] -0.189 | [6] -0.174 | [7] -0.069 | [8] 0.055 | IRAK-1-4 Inhibitor I 0.032 | ibrutinib -0.034 | [9] -0.062 | ralimetinib 0 | [10] -0.056 | [11] 0.041 | [12] -0.042 | [13] -0.042 | [14] -0.07 | [15] 0.08 | [16] 0.01

GPX4 (UniProt P36969)
Chain of UniProt P36969 (P36969 whole entry, looked up): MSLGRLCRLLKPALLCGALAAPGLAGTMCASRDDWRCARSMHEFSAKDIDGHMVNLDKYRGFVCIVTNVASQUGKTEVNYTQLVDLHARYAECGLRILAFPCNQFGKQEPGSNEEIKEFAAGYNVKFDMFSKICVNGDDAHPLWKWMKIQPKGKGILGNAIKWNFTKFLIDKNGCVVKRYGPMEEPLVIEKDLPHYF
inactive: erlotinib 0.02 | [1] 0.051 | [2] -0.037 | [3] -0.016 | [4] 0.04 | [5] -0.029 | [6] -0.06 | [7] 0.024 | [8] 0.021 | IRAK-1-4 Inhibitor I 0.012 | ibrutinib -0.013 | [9] 0.01 | ralimetinib 0.011 | [10] 0.018 | [11] -0.004 | [12] 0.006 | [13] -0.002 | [14] 0.014 | [15] 0.003 | [16] 0.039

HNRNPM (UniProt P52272)
inactive: erlotinib -0.015 | [1] -0.046 | [2] 0.004 | [3] -0.022 | [4] 0.051 | [5] -0.036 | [6] -0.039 | [7] -0.022 | [8] -0.003 | IRAK-1-4 Inhibitor I 0.005 | ibrutinib -0.031 | [9] 0.024 | ralimetinib 0.034 | [10] -0.048 | [11] 0.02 | [12] 0.051 | [13] 0.062 | [14] -0.183 | [15] 0.021 | [16] 0.007
